Results from the OligoGym collection.

Each sequence was assayed against C6orf105 (assay: pooled miR-30 sensor sort-seq; sequence = guide strand). Details: shRNA.
Also: reference of the scale not given here.

Sequence | sensor-assay potency score (higher = more potent)
TATATTTCCACCTTGCACCATT | -0.555
TTGCATGATTCAGCCACACGGG | -0.688
TAATTGAGGAAAGTATACCAGC | -0.629
TTGTAGAGAAAGAGGATCCAGA | -0.578
TATCACTCTCTGTCCCTCCTAC | 0.281
TCTCCAAGTAGGTAGATGCTGG | -0.762
TTCTTTTCAGCACATCATCCAG | -1.18
TTCAGCACATCATCCAGGCAGG | -0.972
TTAAGTATCACTCTCTGTCCCT | 0.33
TCTTTTCAGCACATCATCCAGG | -0.0678
TAAGTATCACTCTCTGTCCCTC | -0.473

Each sequence was assayed against C6orf118 in the same assay as above. Details: shRNA.

Sequence | sensor-assay potency score (higher = more potent)
TTCAGGTACCTGAACAGCGGGG | -1.06
TTTTACTAGAGATTAAAGCTGA | 0.127
TTAAGAACTAGTATTGTTGTAA | 0.558
TTACACAGGGTCTTCACTCCTG | 0.491
TGAAATTCCAGTATGAACCAAA | -0.164
TAGAGGTAGACGTCCTCCCGGT | -0.61
TACACAGGGTCTTCACTCCTGG | -0.203
TATGTTTCTCAGATGATTCTGA | 0.578
TCTCAGATGATTCTGATCGTTC | -0.778
TTGCTTGGCGAGCACTTCCTTC | -1.21
TTGTATAGCTTCATGCTCTATG | 0.444

The sequences below were run against C6orf145 in the same assay as above. Details: shRNA.

Sequence | sensor-assay potency score (higher = more potent)
ATTTTTTAACACCTGATCCAGA | -0.814
TATACTGTGGTCAATAACTATT | -1.52
TATTTGCTAAACAAAATCCATT | -1.51
TTTACATTAGCAAATGTCGGTC | -0.665
TTGACTGGACTTTGAAAGCTGG | -0.406
TCAATAACTATTGTTTCGGTAT | -0.234
TATGATCGTCTTCAGCAGCTTC | -1
TGGATTACTAAACATCCCCTGC | -0.823
TTATCTAGTCGGCAATGCCTTC | -1.25
TTACTAAACATCCCCTGCCTGT | -0.858
TCGTTAGTAGACACTGAGCAGA | -0.734

Each sequence was assayed against C6orf203 in the same assay as above. Details: shRNA.

Sequence | sensor-assay potency score (higher = more potent)
TATTTTAATAAAAATGTCCTAT | -0.604
TTAAACTTTTCCACCGCCGTAA | -0.414
TTACTTTTGAGTCTTACGGAAA | -1.38
TATTACTTTTGAGTCTTACGGA | -0.0954
TAGTAGATTTTGTAGACCTTAT | -0.878
TTCAGGACAACATCATACCGAA | -0.635
TAGAAAAATACAAGTATCGATT | -1.01
